Assay outcomes (PubChem)
NS3h inh CB – blocks HCV NS3 helicase binding to DNA | NS3h Cy5-dT15 DNA binding, fluorescence polarization | inhibition, % at 100 µM | hit rate 1.6% among 16,000 | AID 687043;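 active = inhibition above the average over every tested compound plus 3 SD, cut at about 40% in these data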
Cy5 interf NS3h – enhances or quenches Cy5 fluorescence in NS3h assay | hit rate 6% among 16,000 | fluorescence interference ratio at 100 µM | AID 720488 | Cy5-dT15 DNA with NS3h, fluorescence interference; actives lie on both sides; signal over control mean, under 1 quenches;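 active = compound fluorescence over control fluorescence at most 0.8, a quencher, or at least a set upper limit, an enhancer; inactive = ratio between 0.8 and the set upper limit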
* marks the source's active call; other numbers are inactive results. This is a sample that favours compounds with a hit; in the whole collection about 7.6% have one here.

SMILES	NS3h inh CB	Cy5 interf NS3h
COc1cc(C=O)cc(Br)c1OCc1ccccc1Cl	8	1
CCCOC(=O)c1cccc(NC(=O)COc2cc(C)cc(C)c2)c1	7	1
Clc1ccc(/C=N\n2cnnc2)cc1	1	1.1
O=C(Nc1cccc(Cl)c1)c1cc2nc(-c3ccc4c(c3)OCO4)cc(C(F)(F)F)n2n1	-10	0.67*
COC(=O)c1ccccc1NC(=S)NC(NC(=O)c1ccc(F)cc1)C(Cl)(Cl)Cl (stereo not given)	14	0.89
O=C1NC(=O)C(=Cc2ccc(OCc3cccc4ccccc34)cc2)C(=O)N1	3	0.93
CCN(CC)c1ccc(NC(=O)c2ccc(OC)c([N+](=O)[O-])c2)cc1	14	0.89
COC(=O)C1=C(C)NC(C)=C(C(=O)OC)C1c1cn(-c2ccccc2)nc1-c1ccc(OC)c(Cl)c1	29	0.81
COCCN1C(=O)C(=O)C(=C(O)c2ccccc2)C1c1ccccc1OC (stereo not given)	-19	1.1
Cc1ccc(C(=O)Oc2ccc3c(-c4ccccc4)cc(=O)oc3c2)cc1	-3	0.96
COc1ccc(C(O)(CNCc2ccccc2)c2ccc(Br)cc2)cc1 (stereo not given)	16	0.73*
COc1ccc(C(=O)Nc2ccc(C)cc2C)cc1OC	6	1
COC(=O)c1ccccc1NC(=O)COc1ccc(Br)cc1	12	0.96
O=C(c1ccc(Cl)c(Cl)c1)N1CCN(c2ccc([N+](=O)[O-])c(N3CCOCC3)c2)CC1	22	0.65*
O=C(c1cc(Cl)ccc1Cl)N1CCCCC1	5	1
O=[N+]([O-])c1ccc(-c2cn3c(n2)sc2ccccc23)cc1	2	0.65*
Cc1ccc(S(=O)(=O)N2CCN(S(=O)(=O)c3ccc(C)cc3)C2c2ccc(N(C)C)cc2)cc1	14	0.94
CS(=O)(=O)N1CCN(Cc2ccccc2Cl)CC1	1	0.61*
O=S(=O)(c1ccc2c(c1)C(=NO)c1cc(S(=O)(=O)N3CCCC3)ccc1-2)N1CCCC1	0	1
COc1cccc(N2C(=O)C(=O)C(=C(O)c3ccccc3)C2c2ccccc2Cl)c1 (stereo not given)	21	0.73*
COc1ccc(N2C(=O)NC(=O)/C(=C\c3cc(C)n(-c4cccc([N+](=O)[O-])c4)c3C)C2=O)cc1	-1	0.99
Cc1ccc(/C(N)=N\OC(=O)c2ccccc2Br)cc1	17	1
COCCOC(=O)c1c(C)oc2ccc(OCc3cccc(F)c3)cc12	9	0.93
CC1(C)CC(NC(=O)c2ccccc2Br)CC(C)(C)N1	7	1
O=C(CCCOc1ccc(Cl)cc1Cl)Nc1ncn[nH]1	1	0.97
SMILES	NS3h inh CB	Cy5 interf NS3h
O=C(Cc1ccccc1)NC(c1ccccc1)c1ccc2cccnc2c1O (stereo not given)	-3	1.1
O=C1OC(c2sc3ccccc3c2Cl)=N/C1=C/c1ccc(C(=O)O)cc1	8	1.1
CCN(Cc1ccccc1)C(=O)c1cc(C(=O)OC)cc([N+](=O)[O-])c1	9	0.66*
CCN1C(=O)/C(=C/c2cccc(OC(F)(F)C(F)F)c2)SC1=S	-2	1
O=C(Nc1ccccc1Cl)c1ccc2nccnc2c1	1	0.97
COc1ccc(CCNC(=O)C(=O)NCCCOC(C)C)cc1	6	1.1
COc1ccc(CN2CCN(S(=O)(=O)c3ccc(C)cc3)CC2)c(OC)c1OC	0	0.94
S=C(NCCOCCOCCNC(=S)Nc1ccccc1)Nc1ccccc1	3	1.1
CCC(C(=O)Nc1cccc(C)c1)c1ccccc1 (stereo not given)	10	0.96
O=C(CSc1nc2ccccc2o1)OCC(=O)c1ccc(F)cc1	7	0.93
Cc1ccc(C=C2C(=O)N(C)C(=S)N(c3ccccc3)C2=O)s1	20	1.3*
O=C(c1ccccc1)N1CCN=C1c1ccccc1	-8	0.88
COc1ccc(CN2CCN(S(=O)(=O)c3ccc(C)cc3)CC2)cc1OCc1ccccc1	10	0.74*
CC(=O)Oc1ccc2c(C)c(C)c(=O)oc2c1	6	1.1
CC(C(=O)O)N1C(=O)/C(=C/c2ccccc2)SC1=S (stereo not given)	2	1.2*
CCCCN(CCCC)C(=O)CSc1nc2sc(C)c(C)c2c(=O)[nH]1	13	1
CN(C)c1ccc(/C=C2\C(=O)c3cccc([N+](=O)[O-])c3C2=O)cc1	49*	0.94
O=C1NN(c2ccccc2)C(=O)/C1=C/c1ccc(-c2ccc(F)cc2)o1	7	0.99
COc1cc(C=O)ccc1OC(=O)c1cc(OC)c(OC)c(OC)c1	0	0.67*
O=[N+]([O-])c1ccc(OCCS(=O)(=O)c2ccccc2)c(OCCS(=O)(=O)c2ccccc2)c1	8	0.94
CC1CCCC(C)N1C(=O)c1nn2c(c1Cl)NC(c1cccs1)CC2C(F)(F)F (stereo not given)	9	0.99
O=C(Nc1ccc(S(=O)(=O)Nc2ncccn2)cc1)c1cccc(Br)c1	16	1.1
O=C(c1cc(Cl)ccc1Cl)N1CCOCC1	6	1.1
COc1cccc(CN2CCN(S(C)(=O)=O)CC2)c1OC	3	0.65*
O=C(CC1S/C(=N/N=C\c2ccccc2)NC1=O)Nc1ccccc1F (stereo not given)	-8	1.2*
Cc1ccc(C2CC(C(F)(F)F)n3nc(C(=O)Nc4ccc(F)cc4F)cc3N2)cc1 (stereo not given)	2	0.57*
Cc1ccc(-c2nc3ccccc3o2)cc1NC(=O)c1ccccc1Br	6	0.95
